# A collection of fitness landscapes (doi:10.1016/j.celrep.2020.107928)
# Whole data set: some 81,000 sequences, median “one-hybrid fitness for binding NBS DNA” near -0.1, cut for the highest 2% near 0.36. The entries come from a sample that favours the highest values as a whole.
# B1: Caulobacter ParB omega fusion; a variant is named by its letters at X, in order, B8GW30 (parent)
# chain: MESVVVGEPGMSEGRRGLGRGLSALLGEVDAAPAQAPGEQLGGSREAPIEILQRNPDQPRRTFREEDLEDLSNSIREKGVLQPILVRPSPDTAGEYQIVAGERAWRAAQRAGLKTVPIMVRELDDLAVLEIGIIENVQRADLNVLEEALSYKVLMEKFERTQENIAQTIGKSXSHVANXMRLLXLPDEVQSYLVSGELTAXHARAIAAAADPVALAKQIIEGGLSVRETEALARKAPNLSAGKSKGGRPPRVKDTDTQALESDLSSVLGLDVSIDHRGSTGTLTITYATLEQLDDLCNRLTRGI
# Variants of: B1
# Experiment: one-hybrid fitness for binding NBS DNA (the Noc-binding site; scaled: cognate 1, non-cognate 0); higher = stronger binding
# Conditions: with NBS DNA site
# Summary of the method: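 Bacterial one-hybrid selection in E. coli USO rpoZ- hisB- pyrF- with a HIS3 reporter carrying the site 19 bp from the promoter, screening Caulobacter ParB libraries with four specificity codons randomised (NNS). Cells grew 48 hours at 37°C on M9-minus-histidine plus 0.1 mM IPTG and 5 mM 3-AT. Plasmids before and after selection were Illumina-sequenced, three replicate libraries pooled, and variants under 10 reads dropped. Fitness is the log change in variant-to-wild-type read ratio, rescaled to cognate 1, non-cognate 0.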
row,Variant,one-hybrid fitness for binding NBS DNA
1,PADW,≤ 0.2
2,EYHR,≤ 0.2
3,CRTW,≤ 0.2
4,QAIT,0.291
5,QTIT,0.522
6,QPPT,≤ 0.2
7,QTPH,≤ 0.2
8,QCPT,0.382
9,QSPT,0.276
10,QTPT,0.418
11,QTPP,≤ 0.2
12,QLIT,0.287
13,RCQW,≤ 0.2
14,IHRR,≤ 0.2
15,NHKR,0.202
16,QHVR,0.379
17,QHVS,0.221
18,QHVP,≤ 0.2
19,QHKR,1.03
20,DHKR,≤ 0.2
21,LTLF,≤ 0.2
22,YIRF,≤ 0.2
23,KAST,≤ 0.2
24,GTAV,≤ 0.2
25,KMDR,≤ 0.2

row,Variant,one-hybrid fitness for binding NBS DNA
1,DPRR,≤ 0.2
2,KTRR,0.541
3,KKYR,≤ 0.2
4,DCRR,0.416
5,DSRR,≤ 0.2
6,KTDR,≤ 0.2
7,KMYR,≤ 0.2
8,KKRR,0.47
9,KKDR,≤ 0.2
10,KTYR,≤ 0.2
11,KMRR,0.398
12,QEHI,≤ 0.2
13,GLEC,≤ 0.2
14,KISR,≤ 0.2
15,NLTF,≤ 0.2
16,IPIE,≤ 0.2
17,AYRA,≤ 0.2
18,LADD,≤ 0.2
19,DHMR,≤ 0.2
20,RSEM,≤ 0.2
21,KIPV,≤ 0.2
22,AVRD,≤ 0.2
23,ISPK,≤ 0.2
24,CECG,≤ 0.2
25,HLGA,≤ 0.2

row,Variant,one-hybrid fitness for binding NBS DNA
1,KSRR,0.343
2,KCRR,0.46
3,KQYR,≤ 0.2
4,KHYR,≤ 0.2
5,KHRR,0.367
6,KHQR,≤ 0.2
7,KPRR,≤ 0.2
8,KQRR,0.416
9,NQRR,≤ 0.2
10,PLRA,≤ 0.2
11,YGEG,≤ 0.2
12,NPWT,≤ 0.2
13,YGMG,≤ 0.2
14,ETAK,≤ 0.2
15,RFQF,≤ 0.2
16,NMWY,≤ 0.2
17,NYHG,≤ 0.2
18,ANWC,≤ 0.2
19,AQQE,≤ 0.2
20,RPKH,≤ 0.2
21,RSKH,0.357
22,RCKH,0.403
23,RMKH,0.402
24,RMKP,≤ 0.2
25,RMVS,0.29

row,Variant,one-hybrid fitness for binding NBS DNA
1,RMKD,≤ 0.2
2,RMKN,≤ 0.2
3,RMKS,0.598
4,CHSP,≤ 0.2
5,DPDC,≤ 0.2
6,RVHD,≤ 0.2
7,RVFT,0.271
8,RVHT,0.487
9,RVHP,≤ 0.2
10,RVHM,≤ 0.2
11,RVAS,0.358
12,RVHY,≤ 0.2
13,RVHS,0.461
14,RVHH,≤ 0.2
15,RVAT,0.383
16,RVHN,≤ 0.2
17,RVHR,0.484
18,GNNW,≤ 0.2
19,HSLW,≤ 0.2
20,SLMG,≤ 0.2
21,ACAR,≤ 0.2
22,KRNK,≤ 0.2
23,SCKG,≤ 0.2
